Data as given in the supplement of paper PMC4466140.

Biological target: CaNbp2
Experiment: SPOT peptide array binding signal intensity (averaged, normalized) (arbitrary units (background-subtracted, floor 0; scale differs between SH3 domains)); higher = stronger binding of the SH3 domain to the peptide
Experimental: (§1)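 GST-tagged SH3 domains from S. cerevisiae (Sc), A. gossypii (Ag), C. albicans (Ca) and S. pombe (Sp) were incubated at 10 ug/ml overnight at 4 C on cellulose SPOT membranes carrying 292 synthetic 15-mer peptides mined from the S. cerevisiae proteome (cysteines replaced by serines). Binding was detected with anti-GST antibody, HRP secondary and chemiluminescence, quantified with Genespotter, and reported as normalized spot intensities averaged over biological replicates.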

Binder	SPOT peptide array binding signal intensity
QRKSLRRPTLSKPAV	319

Biological target: CaRvs167
Experiment: as above
Experimental: as §1

Binder	SPOT peptide array binding signal intensity
QRKSLRRPTLSKPAV	17.5

Biological target: CaRvs167-3
Experiment: as above
Experimental: as §1

Binder	SPOT peptide array binding signal intensity
QRKSLRRPTLSKPAV	5.5

Biological target: CaSho1
Experiment: as above
Experimental: as §1

Binder	SPOT peptide array binding signal intensity
QRKSLRRPTLSKPAV	76

Biological target: CaSla1-D1-D2
Experiment: as above
Experimental: as §1

Binder	SPOT peptide array binding signal intensity
QRKSLRRPTLSKPAV	118

Biological target: CaSla1-D3
Experiment: as above
Experimental: as §1

Binder	SPOT peptide array binding signal intensity
QRKSLRRPTLSKPAV	≤ 0

Biological target: ScAbp1
Experiment: as above
Experimental: as §1

Binder	SPOT peptide array binding signal intensity
QRKSLRRPTLSKPAV	52.5

Biological target: ScBbc1
Experiment: as above
Experimental: as §1

Binder	SPOT peptide array binding signal intensity
QRKSLRRPTLSKPAV	45.8

Biological target: ScBem1-D1
Experiment: as above
Experimental: as §1

Binder	SPOT peptide array binding signal intensity
QRKSLRRPTLSKPAV	53

Biological target: ScBzz1-D1
Experiment: as above
Experimental: as §1

Binder	SPOT peptide array binding signal intensity
QRKSLRRPTLSKPAV	32

Biological target: ScBzz1-D2
Experiment: as above
Experimental: as §1

Binder	SPOT peptide array binding signal intensity
QRKSLRRPTLSKPAV	43

Biological target: ScCyk3
Experiment: as above
Experimental: as §1

Binder	SPOT peptide array binding signal intensity
QRKSLRRPTLSKPAV	17

Biological target: ScFus1
Experiment: as above
Experimental: as §1

Binder	SPOT peptide array binding signal intensity
QRKSLRRPTLSKPAV	151

Biological target: ScHof1
Experiment: as above
Experimental: as §1

Binder	SPOT peptide array binding signal intensity
QRKSLRRPTLSKPAV	0.5

Biological target: ScHse1
Experiment: as above
Experimental: as §1

Binder	SPOT peptide array binding signal intensity
QRKSLRRPTLSKPAV	1190

Biological target: ScLsb1
Experiment: as above
Experimental: as §1

Binder	SPOT peptide array binding signal intensity
QRKSLRRPTLSKPAV	4

Biological target: ScLsb2
Experiment: as above
Experimental: as §1

Binder	SPOT peptide array binding signal intensity
QRKSLRRPTLSKPAV	6

Biological target: ScLsb3
Experiment: as above
Experimental: as §1

Binder	SPOT peptide array binding signal intensity
QRKSLRRPTLSKPAV	356

Biological target: ScLsb4
Experiment: as above
Experimental: as §1

Binder	SPOT peptide array binding signal intensity
QRKSLRRPTLSKPAV	10.5

Biological target: ScMyo3
Experiment: as above
Experimental: as §1

Binder	SPOT peptide array binding signal intensity
QRKSLRRPTLSKPAV	0.5

Biological target: ScMyo5
Experiment: as above
Experimental: as §1

Binder	SPOT peptide array binding signal intensity
QRKSLRRPTLSKPAV	1

Biological target: ScNbp2
Experiment: as above
Experimental: as §1

Binder	SPOT peptide array binding signal intensity
QRKSLRRPTLSKPAV	183

Biological target: ScPex13
Experiment: as above
Experimental: as §1

Binder	SPOT peptide array binding signal intensity
QRKSLRRPTLSKPAV	≤ 0

Biological target: ScRvs167
Experiment: as above
Experimental: as §1

Binder	SPOT peptide array binding signal intensity
QRKSLRRPTLSKPAV	25

Biological target: ScSho1
Experiment: as above
Experimental: as §1

Binder	SPOT peptide array binding signal intensity
QRKSLRRPTLSKPAV	250

Biological target: ScSla1-D1-D2
Experiment: as above
Experimental: as §1

Binder	SPOT peptide array binding signal intensity
QRKSLRRPTLSKPAV	370

Biological target: ScSla1-D3
Experiment: as above
Experimental: as §1

Binder	SPOT peptide array binding signal intensity
QRKSLRRPTLSKPAV	38.8

Biological target: SpAbp1-D1
Experiment: as above
Experimental: as §1

Binder	SPOT peptide array binding signal intensity
QRKSLRRPTLSKPAV	101

Biological target: SpBbc1
Experiment: as above
Experimental: as §1

Binder	SPOT peptide array binding signal intensity
QRKSLRRPTLSKPAV	3.5

Biological target: SpBzz1-D1
Experiment: as above
Experimental: as §1

Binder	SPOT peptide array binding signal intensity
QRKSLRRPTLSKPAV	202

Biological target: SpBzz1-D2
Experiment: as above
Experimental: as §1

Binder	SPOT peptide array binding signal intensity
QRKSLRRPTLSKPAV	≤ 0

Biological target: SpCyk3
Experiment: as above
Experimental: as §1

Binder	SPOT peptide array binding signal intensity
QRKSLRRPTLSKPAV	≤ 0

Biological target: SpHof1
Experiment: as above
Experimental: as §1

Binder	SPOT peptide array binding signal intensity
QRKSLRRPTLSKPAV	38.8

Biological target: SpHof1-2
Experiment: as above
Experimental: as §1

Binder	SPOT peptide array binding signal intensity
QRKSLRRPTLSKPAV	6.5

Biological target: SpHof1-3
Experiment: as above
Experimental: as §1

Binder	SPOT peptide array binding signal intensity
QRKSLRRPTLSKPAV	375

Biological target: SpHse1
Experiment: as above
Experimental: as §1

Binder	SPOT peptide array binding signal intensity
QRKSLRRPTLSKPAV	140

Biological target: SpLsb1
Experiment: as above
Experimental: as §1

Binder	SPOT peptide array binding signal intensity
QRKSLRRPTLSKPAV	8.75

Biological target: SpLsb4
Experiment: as above
Experimental: as §1

Binder	SPOT peptide array binding signal intensity
QRKSLRRPTLSKPAV	99

Biological target: SpMyo1
Experiment: as above
Experimental: as §1

Binder	SPOT peptide array binding signal intensity
QRKSLRRPTLSKPAV	7.75

Biological target: SpNbp2
Experiment: as above
Experimental: as §1

Binder	SPOT peptide array binding signal intensity
QRKSLRRPTLSKPAV	63.5

Biological target: SpPex13
Experiment: as above
Experimental: as §1

Binder	SPOT peptide array binding signal intensity
QRKSLRRPTLSKPAV	10

Biological target: SpRvs167
Experiment: as above
Experimental: as §1

Binder	SPOT peptide array binding signal intensity
QRKSLRRPTLSKPAV	14.5

Biological target: SpSla1-D1-D2
Experiment: as above
Experimental: as §1

Binder	SPOT peptide array binding signal intensity
QRKSLRRPTLSKPAV	≤ 0

Biological target: SpSla1-D3
Experiment: as above
Experimental: as §1

Binder	SPOT peptide array binding signal intensity
QRKSLRRPTLSKPAV	1
